Measurements taken from PubChem BioAssay (NCI).
This is part of a sample that, as a whole, favours compounds with a hit. Of some 79,000 tested, about 15% had one in any assay. Cut-off read from the data, not from the text of the source: active = growth inhibition above about 70%; inactive = the rest.

Columns and labels:
[1] = NCI Yeast Anticancer Drug Screen. Data for the rad50 strain (AID 155);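 note: 0% = growth of vehicle-only cultures of the same strain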; conditions: S. cerevisiae rad50 strain growth inhibition; at 50.0 µM; hits give high values
How it was run: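 Cells are treated with compound, grown, and their growth is then scored against vehicle-only cultures of the same repair-deficient yeast strain.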

[2] = NCI Yeast Anticancer Drug Screen. Data for the mec2-1 strain (AID 157); conditions: S. cerevisiae mec2-1 strain, at 50.0 µM, hits give high values
How it was run: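 Strain: mec2-1 (DNA repair/cell cycle alteration). Compound exposure, then growth measured; inhibition expressed relative to vehicle.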

[3] = NCI Yeast Anticancer Drug Screen. Data for the sgs1 mgt1 strain (AID 161);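 note: 0% = growth of cultures given vehicle only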; conditions: S. cerevisiae sgs1 mgt1 strain, at 50.0 µM, hits give high values
How it was run: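 Test agents were incubated with a DNA-repair-mutant yeast strain. Growth was then read and compared against vehicle-treated controls.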

[4] = NCI Yeast Anticancer Drug Screen. Data for the cln2 rad14 strain (AID 165);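 note: 0% = growth equal to vehicle treated cultures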; conditions: S. cerevisiae cln2 rad14 strain, at 50.0 µM, hits give high values
How it was run: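 Compounds are applied to the cln2 rad14 yeast strain, and growth is then compared with that of vehicle-treated cultures to give inhibition.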

[5] = NCI Yeast Anticancer Drug Screen. Data for the bub3 strain (AID 167); conditions: S. cerevisiae bub3 mutant strain, at 50.0 µM, hits give high values
How it was run: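 Part of a panel of yeast mutants defective in DNA damage repair or cell cycle regulation. Each strain is grown with compound, and inhibition is calculated relative to solvent-treated cultures.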

[6] = NCI Yeast Anticancer Drug Screen. Data for the mlh1 rad18 strain (AID 175); conditions: S. cerevisiae mlh1 rad18 strain growth inhibition; at 50.0 µM; hits give high values
How it was run: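 Read-out is yeast growth inhibition, calculated against vehicle-only controls. The compound was applied to a strain engineered with DNA damage repair alterations.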

Measured: growth inhibition

Cc1ccccc1NCS(=O)(=O)O
inactive: [1] 18.2% | [2] -18.3% | [3] 13.2% | [4] -6.35% | [5] -14.8% | [6] 4.6%

COc1ccc(/C=C(\C#N)c2ccccc2NC(C)=O)cc1
inactive: [1] 6.9% | [2] 7.4% | [3] -2.95% | [4] -42.8% | [5] -10.5% | [6] 19.8%

COC(=O)c1nn(-c2ccccc2)c2nc3ccccc3c-2c1C(=O)OC
inactive: [1] 39.8% | [2] 17% | [3] 31% | [4] 18.5% | [5] 20.9% | [6] 36.5%

OCC(I)CO
inactive: [1] 15.8% | [2] 3.45% | [3] 16.9% | [4] 1.45% | [5] 1.7% | [6] 16.6%

CC(C)(C)OC(=O)NNC(=O)c1ccc([N+](=O)[O-])cc1
inactive: [1] 17.2% | [2] -9.8% | [3] -2.5% | [4] 30.6% | [5] 3.75% | [6] 5.8%

CN(Cc1cnc2nc(N)nc(N)c2n1)c1ccc(C(=O)NC(CCCCN)C(=O)O)cc1 (configuration not stated)
inactive: [1] -0.05% | [2] -9.4% | [3] -0.05% | [4] -15.8% | [5] -2.05% | [6] 30.9%

COc1ccc(C2OCCC(C)O2)cc1OC (configuration not stated)
inactive: [1] -14.6% | [2] -12.8% | [3] -19.7% | [4] -48.8% | [5] -33.5% | [6] -14.8%

CC(C)(c1ccccc1)[Si](c1ccccc1)(c1ccccc1)c1ccccc1
inactive: [1] 30.1% | [2] -7.05% | [3] 9.95% | [4] 3.2% | [5] -6.85% | [6] 0.65%

CCN(CCO)CC(O)Cn1cnc2c(N)ncnc21 (configuration not stated) (tested in a mixture with another compound)
inactive: [1] -10.6% | [2] 26.2% | [3] -11.8% | [4] 31.4% | [5] -1.95% | [6] 17.4%

NC12CC3CC(C1)CC(Cl)(C3)C2
inactive: [1] -12.6% | [2] -26.9% | [3] -32.4% | [4] -3.5% | [5] -35.9% | [6] 4.1%

COc1cccc(C2SCC(=O)N2c2nncs2)c1OC (configuration not stated)
inactive: [1] -34.8% | [2] 6% | [3] 9.95% | [4] 8.3% | [5] 2.6% | [6] -9%

C[n+]1ccc(/C=C/c2c[nH]c3ccccc23)cc1
inactive: [1] 6.25% | [2] 10.8% | [3] 3.6% | [4] -1.75% | [5] 5.1% | [6] -8.3%

O=C(O)c1cccc(C(=O)O)[n+]1[O-]
inactive: [1] 6.05% | [2] -22.6% | [3] -17.8% | [4] 2.4% | [5] -11.8% | [6] -10%

CC1=C(C)C2(C)C(C)C2(C)C1C (configuration not stated)
inactive: [1] -5.8% | [2] -13.3% | [3] 17.9% | [4] 20.6% | [5] 35% | [6] -1.7%

C=C1CC[C@H]2C(C)=CC[C@@H]3[C@H](OC(=O)[C@H]3COC)[C@@H]12
inactive: [1] 3.6% | [2] -39% | [3] -11.5% | [4] 5.4% | [5] -18.6% | [6] -11.4%

CC1OC(=O)/C(=C\N(C)C)C1=O (configuration not stated)
inactive: [1] 1.25% | [2] 9% | [3] 13.2% | [4] 42.5% | [5] 7.75% | [6] 8.6%

O=C1CCCCCCCCCCC1
inactive: [1] -8.1% | [2] -62.7% | [3] -17.6% | [4] 15.2% | [5] -17.1% | [6] 3.1%

c1ccc(Cn2c(-c3ccccc3)c[n+]3ccccc23)cc1
inactive: [1] -11.4% | [2] -10.1% | [3] 5.35% | [4] -49.4% | [5] 10.3% | [6] -6.4%

C=CCC1C(=O)NN=C1C (configuration not stated)
inactive: [1] 5.05% | [2] -12.1% | [3] -10.7% | [4] -22.5% | [5] -5.5% | [6] 2.45%

NC(=O)c1ccccc1N=NNc1ccccc1
inactive: [1] 17.5% | [2] -4.65% | [3] 2.8% | [4] -28.5% | [5] -25.1% | [6] 16.1%

CC(C)=CCC/C(C)=C\CC/C(C)=C/CO
inactive: [1] -52.5% | [2] -77.8% | [3] -39.6% | [4] -26.1% | [5] -46.7% | [6] -41.5%

NC1C2C3C=CC(C3)C12 (configuration not stated)
inactive: [1] 12.5% | [2] -3.85% | [3] -5.75% | [4] -28.9% | [5] -5.2% | [6] 8.95%

O=P(O)(O)OC1OC(n2cnc3c(NCc4ccc(F)cc4)ncnc32)C(O)C1O (configuration not stated)
inactive: [1] 0.3% | [2] 2.3% | [3] -13.1% | [4] -18.2% | [5] 2% | [6] -25.7%

O=S1(=O)CC(N2CCCCC2)C1
inactive: [1] -3.95% | [2] 2.05% | [3] 17.3% | [4] -40.9% | [5] -3% | [6] -13.3%

CN(CC(O)CN1CCCc2ccccc21)C1CCCCC1 (configuration not stated)
inactive: [1] -5.8% | [2] 0.25% | [3] 17.9% | [4] -16% | [5] 46% | [6] 19.2%

COC(=O)C1(CC(=O)C(c2ccccc2)c2ccccc2)NC(=S)NC(=O)C1C#N (configuration not stated)
inactive: [1] 5.6% | [2] 4.65% | [3] -12.8% | [4] -2.7% | [5] 0.55% | [6] -8.9%

Cc1c(C)c2ccc(OC(C)C(=O)O)cc2oc1=O (configuration not stated)
inactive: [1] -10.9% | [2] 0.8% | [3] 22.2% | [4] 31.5% | [5] 10.1% | [6] 36%

O=CNC(CSC(=O)c1ccccc1)C(=O)O (configuration not stated)
inactive: [1] -0.35% | [2] -3.75% | [3] -7.2% | [4] -15.2% | [5] -11.7% | [6] -12.7%

CC(C)N(C(=O)c1ncccc1C(=O)c1ccccn1)C(C)C
inactive: [1] -11.4% | [2] -5.65% | [3] -4.75% | [4] -5.2% | [5] -5.85% | [6] -5.05%

NNC(=O)C1CCC(=O)N1S(=O)(=O)c1ccccc1 (configuration not stated)
inactive: [1] -14% | [2] -12.1% | [3] -22% | [4] 8.95% | [5] -2.25% | [6] -25.6%

COc1ccc2c(=O)cc(-c3ccncc3)oc2c1OC
inactive: [1] 40.2% | [2] 7.8% | [3] -4.05% | [4] 2.3% | [5] -47% | [6] 31.2%

O=C(N/C(=C\c1ccccc1)C1Nc2ccccc2C(=O)O1)c1ccccc1 (configuration not stated)
inactive: [1] -6.8% | [2] 2.95% | [3] -19.6% | [4] -17.2% | [5] -8.95% | [6] -24.7%

C=C/C=N/Nc1ccc([N+](=O)[O-])cc1[N+](=O)[O-]
inactive: [1] 2.5% | [2] 5.4% | [3] 2.2% | [4] 5.9% | [5] 2.4% | [6] -1.35%

COc1ccc(N)c(C(O)CCNC(C)=O)c1 (configuration not stated)
inactive: [1] -20.1% | [2] -23.2% | [3] -25.9% | [4] -7.5% | [5] -43.5% | [6] -38.8%

C=C[C@@]1(C)CC(=O)[C@]2(O)[C@@]3(C)[C@@H](O)CCC(C)(C)[C@@H]3[C@H](O)[C@@H](OC(C)=O)[C@@]2(C)O1
inactive: [1] 0.2% | [2] -4.4% | [3] -5.75% | [4] 9.2% | [5] -4.15% | [6] -68%

CCOC(=O)C(=O)Cc1ccccn1
inactive: [1] -0.7% | [2] -6.55% | [3] -6.5% | [4] -16.3% | [5] 8.85% | [6] -13.2%

Cc1cccc(Cl)c1OCC(=O)Nc1ccccc1
inactive: [1] 20.9% | [2] 10.1% | [3] 20.8% | [4] 0.8% | [5] 58.6% | [6] -3.65%

C[N+](=C\c1ccccc1O)/N=C\c1ccccc1O
inactive: [1] 7.15% | [2] 2.05% | [3] 6.75% | [4] -35.6% | [5] 8.2% | [6] -1.5%

C1CCC(N=C2N(C3CCCCC3)C(=NC3CCCCC3)N2C2CCCCC2)CC1
inactive: [1] 4.7% | [2] -28.3% | [3] -7.2% | [4] -19.6% | [5] -20.6% | [6] -4.35%

C[C@]12CC=CC(=O)[C@@]1(C)CCC(=O)C2
inactive: [1] 3.45% | [2] 0.95% | [3] -9.05% | [4] -25.4% | [5] -4.7% | [6] 8.1%

O=C1c2cccc3cccc(c23)C(=O)N1CCO
inactive: [1] 50.6% | [2] 22.2% | [3] 39.9% | [4] 17.9% | [5] 16.2% | [6] 33.2%

Cc1c(C(=O)O)sc2ccc([N+](=O)[O-])cc12
inactive: [1] -8.15% | [2] 2.5% | [3] -9.35% | [4] -46.5% | [5] -13.3% | [6] -0.6%
